Measurements reported in PubChem BioAssay AID504942 (Broad Institute, 2011).
Potency and affinity values are given separately. Active and inactive are the calls of the source. The rule behind the calls is not given here.

Test: toxicity to human HeLa cells – cell-based, 48 h, plate reader, cherry-picks, cytotoxicity control, dose response (AID 504942)
Conditions: series mostly up to 38 µM; activity change, negative = toxicity: at the top concentration

SMILES | activity change, negative = toxicity
N#CC(c1ccc(Cl)nn1)c1ccccc1Cl (centres undefined) | -11.4% (inactive)
O=C1C=C(c2cccc(Cl)c2)C[C@@H](c2ccc(F)cc2)C1 | -6.13% (inactive)
O=C1C2C3C=CC(C4CC34)C2C(=O)N1Cc1ccco1 (centres undefined) | -3.39% (inactive)
CCOC(=O)c1ccc(-c2ccc(C=O)o2)cc1 | -9.6% (inactive)
CCCCCC1CC(COc2ccccc2)OC1=O (centres undefined) | -6.43% (inactive)
O=C(/C=C/c1cccs1)c1cc(Cl)ccc1O | -1.83% (inactive)
COc1ccc(N=C(C)C2=C(O)CSC2=O)cc1 | 5.08% (inactive)
Cc1ccc(S(=O)c2ccc(C)cc2)cc1 | 7.24% (inactive)
Cn1cccc1C(C#N)c1cccc(F)c1C#N (centres undefined) | -6.29% (inactive)
COc1ccc(C(C#N)c2ccc(Cl)nn2)cc1 (centres undefined) | -3.69% (inactive)
O=C(NC1CCCC1)c1cccc(Cl)c1 | -3.45% (inactive)
CCC(C)NS(=O)(=O)c1ccc(OC)c(Cl)c1Cl (centres undefined) | -0.92% (inactive)
Cc1ccc2nc(-c3ccc4c(c3)OCCO4)cn2c1 | -0.368% (inactive)
CCOC(=O)c1ccc(-c2ccc(CO)o2)cc1 | -1.41% (inactive)
CCCNS(=O)(=O)c1ccc(OC)c(Cl)c1Cl | 1.84% (inactive)
N#CN(Cc1ccccc1)Cc1ccccc1 | -1.87% (inactive)
N#CC(c1cccc(Cl)c1)c1ncc(C(F)(F)F)cc1Cl (centres undefined) | -0.874% (inactive)
CCOC1=CC(=O)OC(c2ccccc2)C1 (centres undefined) | 3.44% (inactive)
Cc1cccc(NC(=O)Nc2cc(C)on2)c1 | 7.03% (inactive)
N#CC(Sc1ccccn1)c1ccc(Cl)cc1 (centres undefined) | 1.92% (inactive)
CCOC(=O)N1CCN(c2ccc(Cl)cc2)CC1 | 8.67% (inactive)
CSc1nnc(-c2ccc([N+](=O)[O-])cc2)o1 | 8.43% (inactive)
N#CC(c1ccc(Cl)nn1)c1ccc(Cl)cc1Cl (centres undefined) | 2.16% (inactive)
CCOC(=O)/C=C(\C)Sc1cc(=O)oc2ccccc12 | 26.4% (inactive)
CSC1=N/C(=C\C=C\c2cccs2)C(=O)S1 | 3.28% (inactive)
N#CC(c1ccc(Cl)cc1)c1ccc(Cl)nn1 (centres undefined) | -6.72% (inactive)
CCOC(=O)c1ccc(N2Cc3ccccc3C2=N)cc1 | 3.25% (inactive)
Clc1ccc2scc(CN3CCCC3)c2c1 | 6.28% (inactive)
O=C1N[C@@H](Cc2ccccc2)[C@@H](c2ccco2)O1 | 4.94% (inactive)
